The sample as a whole holds a higher share of hits than the screen did.
TbPYK inhibitor: blocks Trypanosoma brucei pyruvate kinase. Potency, µM (highest dose often 76.8 µM), hits mostly inhibitors. TbPYK enzyme, Kinase-Glo Plus ATP luminescence, 45 min. Q57TT1. AID 624173. actives 0.12% (n = 410,000); further: nearly all actives have a fitted effect of over 50% in size
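TbPYK + substrate in 50 mM TEA pH 7.2, 100 mM KCl, 10 mM MgCl2, 0.05% BSA, 0.01% Tween-20; cpd pinned; ADP 130 uM final; 45 min RT; Kinase-Glo Plus 10 min; luminescence endpoint.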
LmPK inhibitor: LmPK (Leishmania mexicana) enzyme inhibition; actives 0.37% (n = 290,000); Q27686; purified LmPK, Kinase-Glo ATP luminescence, 1 h; Potency, µM (titrated, usually from 57.5 µM), actives largely listed as inhibitors
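Screened at intermediate enzyme activity to detect both inhibitors and activators: LmPK at 0.1 nM, with a 0.5 nM enzyme column as activation reference. PEP 0.5 mM, ADP 0.1 mM; ATP detected by luminescence after 1 h.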
CHX counter: counter-screen for Shiga toxin inhibitors: cycloheximide protein synthesis inhibition. cell reporter, cycloheximide protein synthesis inhibition counterscreen. max response, %. actives 12% (n = 300,000); in the data active means max response mostly above about 13%, no sharp cut-off; inactive means mostly below about 14%; further: read at 38.3 µM for the half of the compounds with a filed dose
RE007 growth inh: less growth of the S. pombe RE007 Vpr strain; Potency, µM (series often up to 92.2 µM), most hits filed as inhibitors; S. pombe RE007 Vpr strain, BacTiter-Glo ATP luminescence, 24 h; actives 0.21% (n = 360,000); AID 651644; active means well fitted falling curve with a large enough effect; inconclusive means small, poorly fitted or top-dose-only effect; inactive means no such curve, though single readings can be large or run the other way; further: nearly all actives have a fitted effect of over 50% in size
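Fission yeast RE007 carrying one integrated HIV-1 vpr copy, seeded at OD 0.01 in PMG+AL medium with 23 nL pinned compound. Grown 24 h at 30 degrees; viability read by BacTiter-Glo luminescence after 5 min.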
Shiga toxin inh: blocks Shiga toxin action in Vero cells. Vero cells, Shiga toxin protein synthesis inhibition reporter. inhibition, % at 38.7 µM. actives 9.2% (n = 290,000); in the data active means inhibition mostly above about 28%, no sharp cut-off; inactive means mostly below about 43%
FBPA Giardia inh: blocks Giardia fructose-bisphosphate aldolase activity. A8B2U2. purified Giardia FBPA. Potency, µM (highest dose often 59.6 µM), usual class: inhibitors. actives 0.71% (n = 290,000); further: nearly all actives have a fitted effect of over 55% in size
Target sequence (A8B2U2 whole entry, looked up): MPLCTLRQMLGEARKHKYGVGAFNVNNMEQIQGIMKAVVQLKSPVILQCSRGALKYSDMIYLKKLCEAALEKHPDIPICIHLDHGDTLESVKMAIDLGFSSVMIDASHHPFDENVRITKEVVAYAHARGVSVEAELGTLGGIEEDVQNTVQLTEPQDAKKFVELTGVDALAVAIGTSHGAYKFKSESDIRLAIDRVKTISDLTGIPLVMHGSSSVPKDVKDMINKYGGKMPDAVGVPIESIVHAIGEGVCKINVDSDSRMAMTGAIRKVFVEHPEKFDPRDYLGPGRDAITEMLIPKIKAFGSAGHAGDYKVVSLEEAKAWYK
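Giardia FBPA (40 nM reagent) was preincubated 10 min at RT with compound (up to 57.5 uM final), then substrate plus GAPDH/TPI/NAD/arsenate coupling system with diaphorase/resazurin was added; resorufin fluorescence (525/598 nm) was read after 20 min.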
A number is an active result; n = inactive; u = inconclusive; x = not tested or not shown; ! = repeats disagree; [ ] = dose if it differs, or a comment. Unless noted, the call rests on the fitted dose curve; in most records, active means well fitted curve in the direction sought with a large enough effect; inconclusive means small, poorly fitted or top-dose-only effect, or another doubt; inactive means no such curve, though single readings can be large; an effect the other way counts as inactive or inconclusive.

SMILES | TbPYK inhibitor | LmPK inhibitor | CHX counter | RE007 growth inh | Shiga toxin inh | FBPA Giardia inh
O=C(O)/C=C/C(=O)Nc1ccc(OCc2ccccc2)cc1 | n | n | 19 | n | n | n
COC(=O)C(CC(=O)c1ccc(Br)cc1)n1ccnc1 (stereo unspecified) | x | 10µM | n | x | n | u
COc1ccc(-c2ccc3c(c2)O[C@H](CN(C)C(=O)Nc2ccccc2F)[C@@H](C)CN([C@H](C)CO)S3(=O)=O)cc1 | n | x | x | n | x | x
c1ccc(CN2CCN(c3nc4ccccc4c4ccccc34)CC2)cc1 | n | n | n | n | n | n
CCOC(=O)c1ccc(-c2ccc(C=O)o2)cc1 | n | n | 48 | n | 80 | n
COC(=O)c1ccc(COC(=O)c2ccc(SC)cc2OC)cc1 | n | n | 21 | n | 45 | n
CCOC(=O)N1CCN(Cc2nc(CC3CC3)no2)CC1 | n | n | 27 | n | 34 | n
CCN(C(=O)/C=C/c1ccc(OC)cc1)C1CCS(=O)(=O)C1 (stereo unspecified) | n | x | x | n | x | x
COc1ccc(CNC(=O)CSc2ccsc2[N+](=O)[O-])cc1 | n | n | 34 | n | 84 | n
Cc1c(N2C(=O)c3ccccc3C2(O)c2ccccc2)c(=O)n(-c2ccccc2)n1C (stereo unspecified) | n | n | n | n | n | n
O=C(CSC1=Nc2ccccc2C2=NC(Cc3ccccc3)C(=O)N12)Nc1ccccc1C(F)(F)F (stereo unspecified) | n | x | x | x | x | x
O=C(/C=C/c1ccc(Cl)cc1Cl)N1CCc2ccccc21 | n | n | 32 | n | 61 | n
O=C1/C(=C\c2ccc(O)c(O)c2)N=C2CCCCCN12 | n | n | 17 | n | 106 | u
Cc1ccc(CNC(=O)CC2(CC3=NS(=O)(=O)c4ccccc4N3)CCCC2)cc1 | n | n | 8.5 | n | n | n
c1ccc(SCCN2CCc3ccccc3C2)cc1 | n | n | 27 | n | n | n
COc1cccc(-c2cc(=O)[nH][nH]2)c1 | n | n | 22 | n | n | n
COc1ccccc1/C=C/C(=O)OCC(=O)Nc1ccc2c(c1)OCCO2 | n | x | x | n | x | x
Fc1ccc(C2=CC(c3ccco3)n3nnnc3N2)cc1 (stereo unspecified) | n | n | 39 | n | 47 | n
CC(C)(C)NC(=O)CCSc1nnc(-c2ccco2)o1 | n | n | 27 | n | n | n
COC(=O)N/N=C/c1cc(N=Nc2ccccc2Cl)ccc1O | n | n | n | n | n | n
O=C(Nc1ccc2nc(-c3cccnc3)[nH]c2c1)c1ccco1 | n | n | n | n | n | n
O=C(/C=C/c1ccccc1)Nc1ccc2c(c1)OCCO2 | n | n | 25 | n | n | n
CC(=O)Nc1ccc(NC(=O)c2ccc3c(c2)CCN3S(=O)(=O)c2ccc(C)cc2)cc1 | n | x | x | x | x | x
Cc1ccc(NC(=O)C2Oc3ccccc3OC2C)cc1 (stereo unspecified) | n | n | 15 | u | n | n
Cc1ccc(NC(=O)c2ccc3c(=O)n4c(nc3c2)CCCCC4)cc1F | n | n | n | n | n | n
SMILES | TbPYK inhibitor | LmPK inhibitor | CHX counter | RE007 growth inh | Shiga toxin inh | FBPA Giardia inh
Cc1ccc2oc(C(=O)Nc3ccc(S(=O)(=O)Nc4nccc(C)n4)cc3)cc(=O)c2c1 | n | x | x | x | x | x
CCOc1ncccc1C(=O)Nc1ccc2nc(C)sc2c1 | n | n | 13.6 | n | 50.3 | n
CC1(C)CC(=O)c2cc(OCC(=O)O)ccc2O1 | n | n | n | n | n | n
NC(=S)N/N=C/c1ccccc1[N+](=O)[O-] | n | n | n | n | n | u
Nc1c(C(=O)CSc2nc3ccccc3o2)c(=O)[nH]c(=O)n1C1CC1 | n | x | x | n | x | x
Nc1nnnn1-c1ccccc1 | n | x | x | x | x | x
c1cncc(CSc2ccc(-c3cccs3)nn2)c1 | n | n | 26 | n | 44 | n
COc1ccc(-n2c(-c3ccc(Br)cc3)n[nH]c2=S)cc1 | u | 10µM | n | n | x | n
Cc1ccc(CN(Cc2ccco2)c2cnc(S(C)(=O)=O)nc2C(=O)Nc2ccccc2Br)o1 | n | x | x | x | x | x
Cc1c(C(=O)Oc2ccc(Br)cc2)sc2ncn(Cc3ccccc3F)c(=O)c12 | n | x | x | x | x | x
CNc1nnc(-c2ccc(OC)cc2)s1 | n | n | 33 | n | 78 | n
O=S(=O)(Nc1ncnc2c1oc1ccccc12)c1ccc(Cl)s1 | n | n | 15.6 | n | n | n
COc1ccc(CNC(=O)c2ccc(SC)cc2OC)cc1 | n | n | n | n | n | n
C/C(=N\NC(=O)c1ccn(C)n1)c1ccco1 | n | n | 39.7 | n | 85.1 | n
Cc1cc2nc(-c3ccc(SCc4ccc(C(=O)O)cc4)nc3)[nH]c2cc1C | n | n | 37 | n | 45 | u
COC(=O)[C@@]12CCCCN1[C@H](c1ccc(-c3ccc4c(c3)OCO4)cc1)[C@H]1C(=O)N(C)C(=O)[C@H]12 | n | x | x | n | x | x
Cc1cc(N2CCC(C)CC2)nc(SCC(=O)c2ccccc2)n1 | n | n | 12.6 | n | 28.8 | n
COc1ccc(OC2C=CC(C#Cc3ccc(F)cc3F)OC2CO)cc1 (stereo unspecified) | x | x | x | x | x | n[12.9 µM]
Nc1ccccc1Sc1nc2ccccc2[nH]1 | u | n | 23.2 | n | 59.2 | n
CC1(C)Cc2c(c(-c3ccco3)[nH]c(=O)c2C#N)CS1 | n | n | n | n | n | 18µM
CCOC(=O)CN(C)C(=O)CCc1nnc(-c2ccc(-c3ccccc3)cc2)o1 | n | n | 13 | n | n | n
CC1CCCC(C)N1C(=O)COc1ccc(F)cc1 (stereo unspecified) | n | n | 25.7 | n | n | n
Cc1ccc(-n2c(-c3ccc(Br)cc3)nc3c(cnn3-c3ccccc3)c2=O)cc1 | n | x | x | x | x | x
CC(=O)Nc1ccc2c(c1Br)Cc1ccccc1-2 | n | x | x | n | x | x
COc1ccc(C2c3[nH]c4ccccc4c3CCN2C(=O)c2cn3ccccc3n2)c(F)c1 (stereo unspecified) | n | n | 30 | n | 53 | n
SMILES | TbPYK inhibitor | LmPK inhibitor | CHX counter | RE007 growth inh | Shiga toxin inh | FBPA Giardia inh
Cn1cccc1C(=O)NC(=O)COC(=O)c1ccc(O)cc1 | n | n | n | n | n | n
COc1cccc(NC(=O)c2ccc(CN3CCOCC3)cc2)c1 | n | u | 22 | n | n | n
Cc1ccc(Cn2c(C(=O)Nc3ccc(Cl)cc3)cc3sccc32)cc1 | n | x | x | x | x | x
COc1ccc(-c2cn3cc(Br)cnc3n2)cc1 | n | n | 25 | n | n | n
COc1cc(OC)c(C2CC(=O)N3CN(c4ccccc4C)CSC3=C2C#N)cc1OC (stereo unspecified) | x | n | n | x | n | 4.5µM
COc1ccc(C2CC(=O)c3c([nH]c(C(=O)OC4CCCCCC4)c3C)C2)cc1 (stereo unspecified) | n | x | x | x | x | x
COc1ccc(/C=C/C(=O)c2ccc(NC(=O)c3cccs3)cc2)cc1OC | n | n | 22 | n | 70 | n
CCOC(=O)C(C)Sc1nc(=O)n2cc(C)ccc2n1 (stereo unspecified) | n | n | n | n | n | n
C=C1SC(=Nc2c(C)cc(C)cc2C)N(C(=O)c2sc3ccccc3c2Cl)C12CCCCC2 | n | n | n | x | n | n
Cc1nc2c(-c3ccccc3)c(C)nn2c(C)c1CCC(=O)NCc1ccc(F)cc1 | n | x | x | x | x | x
